Screening data (PubChem)
ALDH1A1 block = inhibitors of human aldehyde dehydrogenase 1A1 | actives 7.3% (n = 220,000) | Potency, µM (series often up to 75.3 µM), for inactives: top-dose activity, negative = inhibition, usual class: inhibitors | AID 1030 | Purified ALDH1A1, NADH fluorescence, propionaldehyde substrate | P00352;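 further: potency means the concentration at half of the fitted maximal effect; plate controls were no enzyme wells and a reference inhibitor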
PNC inhibitor = perinucleolar compartment assembly inhibition; PC3M PTB-GFP, PNC prevalence imaging, 16 h; hits give low values; activity change (PNC), negative = inhibition, % at 10 µM; actives 3.1% (n = 140,000); AID 2417;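 active means readout at or below -70, meaning at least 70% loss of cells showing the perinucleolar compartment, a nuclear body marking cancer cells; inconclusive means readout between -30 and a set limit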;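 further: plate controls were DMSO wells for no effect and camptothecin positive control wells for full effect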
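Compounds are pinned in duplicate onto adhered PC3M cells stably expressing GFP-tagged PTB and incubated 16 h at 37 C. Cells are then fixed, nuclei stained with Hoechst, and PNC-positive cells counted.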
HPGD inh = inhibitors of human 15-hydroxyprostaglandin dehydrogenase (HPGD). Potency, µM, for inactives: top-dose activity change, negative = inhibition, actives largely listed as inhibitors. actives 4.3% (n = 150,000). purified HPGD, NADH fluorescence kinetic, PGE2 substrate. AID 894; further: potency means the concentration at half of the fitted maximal effect
Target sequence (P15428 whole entry, looked up): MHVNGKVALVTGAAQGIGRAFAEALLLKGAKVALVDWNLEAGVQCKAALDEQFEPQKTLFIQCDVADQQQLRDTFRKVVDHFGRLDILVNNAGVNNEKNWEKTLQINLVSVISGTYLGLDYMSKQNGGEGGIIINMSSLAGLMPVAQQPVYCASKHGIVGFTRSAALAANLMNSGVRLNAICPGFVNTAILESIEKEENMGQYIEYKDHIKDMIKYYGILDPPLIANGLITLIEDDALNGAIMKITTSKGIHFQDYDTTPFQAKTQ
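20 nM HPGD preincubated 15 min at room temperature with compound in 50 mM Tris-HCl pH 8, 0.01% Tween 20. Started with 1 mM NAD+ and 30 uM prostaglandin E2; NADH fluorescence (360/450 nm) read 5 times over 30-s intervals, last minus first.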
Numbers without * were called inactive; ? = inconclusive; . = no result shown; [ ] = remark or other dose. Hits are enriched below; roughly 11% of the tested compounds scored in any of these assays. Unless noted, the call rests on the fitted dose curve; in most records, active means well fitted inhibition curve with a large enough effect (not every such curve was filed as active); inconclusive means small, poorly fitted or top-dose-only effect, or another doubt; inactive means no such curve, though single readings can be large or run the other way. Unless noted, on the % scale 0 is the no-effect control and ±100 the full control effect.

SMILES | ALDH1A1 block | PNC inhibitor | HPGD inh
CC(=O)c1ccc(N2CCN(C(=O)C3CCCN(S(=O)(=O)c4c(C)[nH]c(=O)[nH]c4=O)C3)CC2)cc1 (stereo unspecified) | 2% | . | .
NS(=O)(=O)c1ccc(CCNCC(=O)N2CCC(Cc3ccccc3)CC2)cc1 | 10µM* | . | .
O=C(CSCc1c(Cl)cccc1Cl)Nc1ccc2c(c1)OCCO2 | ? | -83* | -15%
Cc1cc2ccccn2c1C(=O)c1ccc(Cl)cc1 | -11% | -105* | -26%
O[C@@H](c1cc(C(F)(F)F)nc2c(Cl)cc(Cl)cc12)C1CCCCN1 (stereo partly specified) | 2%[13.5 µM] | . | -8%
C[C@H](N)c1nnc(SCC(=O)c2ccc(Cl)cc2)o1 | 20µM* | -16 | -14%
O=C(CSc1nnnn1C1CCCC1)Nc1ccc(F)cc1 | ? | 42 | -4%
C=C(COC)C1=CCC(C(=O)OC)(C(=O)OC)[C@@H](C[N+](=O)[O-])c2ccccc21 | -11% | . | -2%
COc1ccc(-c2cc(C(F)(F)F)nc(S(C)(=O)=O)n2)cc1 | ? | 31 | ?
O=P(O)(O)O[C@@H]1[C@H](O)[C@H](O)[C@@H](OP(=O)(O)O)[C@H](OP(=O)(O)O)[C@H]1O | 2% | . | 0%
CC[n+]1c(C)n(-c2ccccc2)c2ccc(C(=O)OC)cc21 | 4% | . | .
Cc1[nH]c2ccccc2c1C(=O)C(=O)NCc1cccs1 | 7% | . | .
Cc1cccc(NC(=O)Cn2cnc3c(oc4ccccc43)c2=O)c1 | 1% | . | .
CCOC(=O)c1c(NC(=O)c2ccco2)sc(C(=O)N2CCCC2)c1C | ? | 20 | 14µM*
O=C(CSc1nc2[nH]ncc2c(=O)n1-c1ccccc1)N1CCCCCC1 | 5µM* | . | .
COc1cccc(Cn2c(OCC3CCCO3)nc3c2c(=O)n(C)c(=O)n3C)c1 (stereo unspecified) | 7.1µM* | -24 | -11%
CC1=C(C(=O)Nc2ccccc2)C(c2ccco2)C(C#N)=C(SCC(=O)OC(C)C)N1 (stereo unspecified) | ? | 0 | -14%
Cc1c(/C=N/NC(=O)C(NC(=O)c2ccc3c(c2)OCO3)C(C)C)c2ccccc2n1C (stereo unspecified) | -10% | -26 | -8%
COc1ccc2nc(SCC(=O)Nc3ccc(S(=O)(=O)N4CCCC4)cc3)c(C#N)cc2c1 | ? | 16 | -13%
Cc1nn(-c2ccccc2)c(C)c1C(=O)OCC(N)=O | 11% | . | .
CCC(=O)c1c[nH]c(C(=O)NCCc2ccccn2)c1 | 7% | 3 | -3%
O=c1cc(N2CCNCC2)oc2c(-c3ccccc3)cccc12 | -10% | . | -13%
CC(C)NC(=O)N1CCCC2(CCN(S(=O)(=O)c3ccccc3)CC2)C1 | -4% | . | 0%
CC(C)C[C@@H](CC(=O)N[C@H](CC(=O)N[C@@H]1CCCC[C@H]1C(=O)N[C@H](CC(=O)N[C@@H](CCC(=O)O)CC(=O)O)CC(C)C)C(C)C)NC(=O)[C@@H]1CCCC[C@H]1N | ? | . | -3%
COC(=O)C1=C(C(=O)OC)[C@@H]2Nc3ccccc3[C@@]23C[C@@H](C(=O)OC)N(S(=O)(=O)c2ccc(C)cc2)C3=N1 | 17%[13.5 µM] | . | -5%
SMILES | ALDH1A1 block | PNC inhibitor | HPGD inh
COc1ccc(/C=C2\C(=O)N(c3c(Cl)cc(Cl)cc3Cl)N=C2NC(=O)c2cccc([N+](=O)[O-])c2)cc1 | ? | 18 | 22µM*
Cc1cc(-c2nnc(-c3cccc(Cl)c3)o2)no1 | 8% | . | .
COc1ccc(-n2cccc2C=O)cc1OC | -1% | 15 | 2%
O=C(c1nc2ccccn2c1CN1CCCC(c2nc3ccccc3o2)C1)N1CCCC1 (stereo unspecified) | -6% | . | .
CCOc1ccc(-n2c(=O)c3c4c(sc3n(CC(=O)NCc3ccco3)c2=O)CCC4)cc1 | 10% | -19 | -4%
O=C(Nc1c2c(nc3ccccc13)CCCC2)c1ccccc1F | -2% | -119* | -4%
CSc1cccc(NC(=O)c2c(Cl)cnn2C)c1 | -1% | 5 | -29%
O=C(O)c1ccc(C[n+]2c(-c3ccccc3)csc2Nc2ccccc2)cc1 | -14% | 72 | 16µM*
COc1ccccc1-n1nnnc1SCc1ccccc1 | ? | -12 | -12%
CCSC1=N/C(=C\c2ccc(-c3ccccc3[N+](=O)[O-])o2)C(=O)S1 | 0.32µM* | 59 | -19%
CCN(CC)c1ccc(CN2CCC(C(=O)NCc3ccc(C)cc3)CC2)cc1 | 14µM* | . | .
CCOc1ccc2nc(SC3CC(=O)N(c4ccc(OC)cc4)C3=O)sc2c1 (stereo unspecified) | 16µM* | 51 | -27%
COC(=O)c1ccc(NC(=S)NNC(=O)c2ccccc2)cc1 | 8.9µM* | . | .
CC(=O)c1ccc(OC(C)C)c(CSc2nc(O)cc(=O)[nH]2)c1 | ? | 13 | 3.5µM*
COc1ccc(CCNC(=O)CCNS(=O)(=O)c2cccc3nonc23)cc1OC | ? | -26 | -10%
COCCCN1CN(S(=O)(=O)c2ccc(Cl)cc2)c2nc3ccccc3nc21 | ? | -23 | -10%
CCOC(=O)c1ccc(CC(=O)c2oc3cc(O)ccc3c2C)o1 | ? | 16 | ?
COC(=O)Cn1c(O)c(N=NC(=O)c2ccc3c(c2)OCO3)c2ccccc21 | 1.8µM* | . | .
CC[C@H]1C2=C3C(CC[C@H]4C(OC)OC[C@](C)([C@@H]34)N(C(=O)OC(C)(C)C)C2)C(CO)C1CO (stereo partly specified) | -6% | . | -3%
COc1ccc(CN2C(=O)CS(=O)CC2=O)cc1OC | 8.9µM* | -26 | -12%
Cc1ccc(C(CC(=O)N2CCOCC2)c2ccco2)cc1 (stereo unspecified) | ? | 14 | 20µM*
O=C(O)CCc1cc(I)c(O)c(I)c1 | 4% | . | .
CNC(=O)c1c(NC(=O)c2nc3ccccc3s2)sc2c1CCC2 | ? | ? | 28µM*
COc1ccc(NC(=O)C(c2ccc(OC)cc2)N(C)C(=O)c2cnccn2)cc1 (stereo unspecified) | ? | 28 | ?
Cc1c(NS(=O)(=O)c2cc(NC(=O)CCN3CCCC(C)C3)ccc2Cl)c(=O)n(-c2ccccc2)n1C (stereo unspecified) | 14% | . | .
SMILES | ALDH1A1 block | PNC inhibitor | HPGD inh
Cc1ccc(NC(=O)C2CC(Cl)=CCC2C(=O)O)c([N+](=O)[O-])c1 (stereo unspecified) | 5% | . | .
Cc1ccc(C(=O)NCC2CCCO2)cc1N1CCCC1=O (stereo unspecified) | 0% | 17 | 11µM*
Oc1[nH]c(=S)sc1C=C1N=c2ccccc2=N1 | 6% | . | .
O=C(c1cccc(F)c1)N1CCC2(CCCN(c3ccccn3)C2)CC1 | ? | . | -18%
CCCN1C2=NCCN2c2ccccc21 | 13% | 29 | -2%
O=c1[nH]n(-c2ccc(F)cc2)c2ncccc12 | 7% | 10 | 18µM*
CCN(CC)c1ccc(C(=O)NNC(=O)CCl)cc1 | 10µM* | . | .
Cc1ccc(NC(=O)CN2C(=O)N/C(=C/c3cccn3-c3ccc(C(=O)O)cc3)C2=O)cc1 | -8% | 34 | 25µM*
O=C(NNC(=S)NC1CC2C=CC1C2)c1cccnc1 (stereo unspecified) | -8% | . | .
Cc1c(C(=O)Oc2ccc(-c3cnc4ccccc4n3)cc2)cccc1[N+](=O)[O-] | ? | ? | -26%
CCn1cc(C(=O)NCc2ccco2)c(=O)c2cc(S(=O)(=O)N3CCc4ccccc4C3)ccc21 | 20µM* | 18 | -30%
Cc1ccc(S(=O)(=O)N[C@H](C(=O)OCn2nnc3ccccc3c2=O)C(C)C)cc1 | -11% | -24 | -9%
CCOc1ccc(N2C(=O)CN(CC(=O)OC)C2=S)cc1 | 16% | . | .
C[C@@H](NC(=O)c1nc[nH]c1C(=O)N[C@@H](Cc1ccccc1)C(=O)OCc1ccccc1)c1ccccc1 | 9% | . | .
O=C(O)c1cccc(COc2ccc(CO)cc2Cl)c1 | 12% | 8 | -22%
CCc1ccc(NC(=O)CN(c2cccc(C)c2)S(C)(=O)=O)cc1 | 8% | -25 | -2%
CCOc1cc(/C=N/NC(=O)c2cc(-c3cccc(OC)c3)n[nH]2)ccc1O | ? | . | -25%
